The whole screen tested about 360,000 compounds, of which about 3,600 (1%) were called active. What follows is part of a selection rich in actives, with near analogues and random picks from the rest. A number with no mark means an inactive call.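 The calls were made as follows: active = compounds whose plate-normalised and pattern-corrected inhibition of the luciferase reporter signal at the single screening dose is 50% or more; inactive = the rest.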
assay: inhibitors of TROY-driven NF-kB signaling, primary screen, Q293 LMP1-TROYcd cells, NF-kB luciferase, uHTS (AID 1347056); details: Q293 LMP1-TROYcd NF-kB luciferase reporter, 4 h; at 10 µM; stronger effect = higher value

SMILES | inhibition
O=C(N=C1SC2CS(=O)(=O)CC2N1Cc1ccccc1)c1ccccc1 (centres undefined) | -0.57%
CCOC(=O)/C(=C\c1ccc([N+](=O)[O-])cc1)C(=O)c1cc(C(C)=O)c(Nc2ccccc2)s1 | 1.46%
N#Cc1cccc(NC(=O)COC(=O)c2ccccc2C(=O)c2ccc(Cl)c([N+](=O)[O-])c2)c1 | 66.1% (active)
C(=N\Nc1ccc2ccccc2n1)/c1ccc2c(c1)OCO2 | 69.8% (active)
CC1CCCCC1NC(=O)Cn1cnc2c1c(=O)n(C)c(=O)n2C (centres undefined) | -7%
NC(=O)NC(=O)C(OC(=O)CCNS(=O)(=O)c1ccccc1)c1ccccc1 (centres undefined) | 1.93%
COc1ccc(C(=O)/C=C/Nc2ccccn2)cc1 | 72.4% (active)
O=C(CN(c1cc(C(F)(F)F)ccc1Cl)S(=O)(=O)c1ccccc1)NCc1cccnc1 | 0.66%
C=C(C)C1CC=C(C)/C(=N/NC(=O)CCCNc2cccc(C)c2)C1 (centres undefined) | 5.76%
COc1ccc(/C(O)=C2/C(=O)C(=O)N(c3nc(C)c(C)s3)C2c2ccco2)cc1 (centres undefined) | -21.4%
CCCCN1Cc2c(nc3cc(-c4ccccc4)[nH]n3c2=O)C1=O | 6.47%
COC(=O)CCNc1ccc2c(c1)OCCO2 | 78.2% (active)
O=C1/C(=C\c2ccc([N+](=O)[O-])cc2)CS(=O)(=O)C/C1=C/c1ccc([N+](=O)[O-])cc1 | 75% (active)
CC(C)(C)C(=O)Nc1ccc(C(=O)N/N=C/c2ccccc2OC(=O)c2ccc(Cl)cc2Cl)cc1 | -17%
CCCC(C(=O)NC1CCCC1)N(C(=O)Cn1nnc(-c2ccc(C)o2)n1)c1cccc(O)c1 (centres undefined) | -5.35%
CCOc1ccc(-c2cc(C(=O)N/N=C/c3ccc(O)cc3)c3ccccc3n2)cc1 | 42.4%
O=C(O)c1cc(S(=O)(=O)N(Cc2ccccc2)c2cccc(C(F)(F)F)c2)ccc1Cl | 3%
Clc1cccc(N=C2NN=C(c3ccc4c(c3)OCCO4)CS2)c1 | 66.2% (active)
O=C(O)CCCC(=O)Nc1ccccc1-n1ccnc1 | 13%
CCOc1ccc2c(c1)c(=O)c(S(=O)(=O)c1ccc(C)cc1)cn2CC | 0.7%
C/C(CC(=O)Nc1ccc(C)cc1C)=N\NC(=O)C(C)C | 7.58%
Cc1ccc(N(C(=O)C(F)(F)F)C(C(=O)NC2CCCCC2)c2ccncc2)cc1C (centres undefined) | -2.62%
COc1ccc(NC(=O)CSCc2ccc([N+](=O)[O-])cc2)cc1OC | -16.9%
CC(Oc1ccc2c(-c3ccccc3)cc(=O)oc2c1)C(=O)NC(Cc1c[nH]c2ccccc12)C(=O)O (centres undefined) | -3.69%

— PubChem BioAssay AID1347056 (Sanford-Burnham Center for Chemical Genomics, 2019)
